This is a sample that favours compounds with a hit; in the whole collection about 2.3% have one here.
CHO-K1 Ca antag = M1 antagonist counterscreen hit in parental CHO-K1 cells; ATP-induced calcium, Fluo-8 fluorescence; inhibition, % at 3 µM; hit rate 0.6% among 360,000;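 active = inhibition above a per-plate cutoff, the plate's mean sample inhibition plus 3 SD, cut at about 24% in these data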;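 note: 0% = DMSO plus EC80 ATP and 100% = DMSO alone without ATP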
CHRM1 PAM = human M1 muscarinic receptor positive allosteric modulators, primary screen, CHO-K1 cells, Fluo-8 calcium fluorescence, 1536-well | AID 588819, 2011 | CHO-K1 hM1, ACh EC20; 0% = ACh EC20, 100% = maximal ACh | hit rate 0.088% among 360,000 | Muscarinic acetylcholine receptor M1 (Homo sapiens), P11229 | activation, % at 3 µM; in the data active = activation above about 19%, passing the limit was not always enough
Target sequence (P11229 whole entry, looked up): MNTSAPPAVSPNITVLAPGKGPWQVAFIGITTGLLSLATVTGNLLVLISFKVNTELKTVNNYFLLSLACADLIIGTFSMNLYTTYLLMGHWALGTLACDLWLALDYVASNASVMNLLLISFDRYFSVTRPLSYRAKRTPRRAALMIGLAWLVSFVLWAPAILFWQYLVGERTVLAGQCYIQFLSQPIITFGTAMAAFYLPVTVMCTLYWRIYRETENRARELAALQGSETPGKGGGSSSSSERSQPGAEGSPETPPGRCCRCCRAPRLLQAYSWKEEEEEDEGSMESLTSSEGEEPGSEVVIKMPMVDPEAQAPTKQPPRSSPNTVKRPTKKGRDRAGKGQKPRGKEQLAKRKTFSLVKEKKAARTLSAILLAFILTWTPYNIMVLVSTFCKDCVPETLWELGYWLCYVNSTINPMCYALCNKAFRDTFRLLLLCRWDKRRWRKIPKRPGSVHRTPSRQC
M1 ag = human M1 muscarinic receptor agonists, primary screen, Fluo-8 calcium fluorescence, CHO-K1 cells, HTS; Muscarinic acetylcholine receptor M1 (Homo sapiens), P11229; CHO-K1 hM1, agonist mode; 0% DMSO, 100% acetylcholine EC100; activation, % at 3 µM; hit rate 0.33% among 360,000;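 active = activation above the run's mean compound activation plus 3 SD, cut at about 16% in these data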;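 note: peak over basal fluorescence ratio within a 140 s kinetic read after compound addition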
CHO-K1 Ca PAM = nonselective calcium activators in parental CHO-K1 cells, primary screen, counter-screen for M1 PAM project, cell-based, Fluo-8 calcium fluorescence, full deck, 1536-well. ATP EC20; 0% at ATP EC20, 100% at ATP max. hit rate 0.02% among 360,000. activation, % at 3 µM;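 active = activation above the run cutoff, the mean activation of all test compounds plus 3 SD, cut at about 40% in these data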;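 note: peak over basal fluorescence ratio in a 140 s read after ATP addition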
M1 ag parental = counter-screen for M1 agonists: effect in parental CHO-K1 cells. activation, % at 3 µM. Fluo-8 calcium fluorescence; scaled to maximal ATP response, vehicle zero. hit rate 0.48% among 360,000; in the data active = activation above about 15%;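 note: untransfected CHO-K1 host cells lacking M1 receptor as counterscreen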
CHRM1 antagonist = human M1 muscarinic receptor antagonists, primary screen, CHO-K1 cells, Fluo-8 calcium fluorescence, 1536-well | CHO-K1 hM1, ACh EC80 antagonist | inhibition, % at 3 µM | hit rate 1.3% among 360,000;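 active = percent inhibition above its own plate's cutoff, namely the mean of that plate's compound wells plus 3 SD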;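 note: peak over basal fluorescence ratio during 140 s after agonist addition; 0% = ACh EC80 plus DMSO and 100% = DMSO alone without agonist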
Numbers without * were called inactive; · = not tested or not shown.

SMILES | CHO-K1 Ca antag | CHRM1 PAM | M1 ag | CHO-K1 Ca PAM | M1 ag parental | CHRM1 antagonist
CCCOc1ccc(C(=O)NCC(c2cccs2)N(C)C)cc1 (stereo not given) | 9 | -21 | -13 | 1 | 0 | 9
Cc1c(C(=O)N2CCN(c3ccc(F)cc3)CC2)sc2ncnc(N3CCN(c4ccccn4)CC3)c12 | 8 | -20 | -7 | 2 | 9 | 32*
O=C([O-])c1cc(-c2ccccc2)cc(-c2ccccc2)[n+]1CCc1ccc(Cl)cc1 | -1 | -16 | -12 | -1 | 1 | 28
Cc1cc(OC(C)C(=O)NC2CCN(Cc3ccccc3)CC2)c2c(C)cc(=O)oc2c1 (stereo not given) | -19 | -5 | 16 | 3 | 0 | 9
CCCN(C(=O)CSCc1ccc(C)cc1)c1c(N)n(Cc2ccccc2)c(=O)[nH]c1=O | -1 | 4 | -1 | -10 | -1 | -5
Clc1ccccc1OCCN1CCC(Cc2ccccc2)CC1 | -18 | -14 | -3 | 24 | 4 | 30*
Cc1cc(Br)ccc1OCCOCCN1CCCC1 | 1 | -8 | -8 | 1 | 1 | -4
CC(C)COC(=O)NCCOC(=O)Nc1cccc(Cl)c1 | 24* | -16 | 4 | 6 | 9 | 25*
C[C@H](CO)N1C[C@H](C)[C@@H](CN(C)C(=O)NC2CCCCC2)Oc2c(NC(=O)c3ccncc3)cccc2C1=O | -4 | 11 | 4 | -3 | 1 | -2
CCN(CC)S(=O)(=O)c1ccc(/C=C/C(=O)OCC(=O)NCc2ccco2)cc1 | -7 | -6 | -1 | -4 | 2 | 10
CCOC(=O)c1sc(NC(=O)Nc2cccc(Cl)c2)cc1C | 39* | -18 | 3 | -6 | 18* | 43*
Cc1cccc(C)c1NC(=O)CN(C)C(=O)Cn1c(=O)cnc2ccccc21 | -8 | -5 | -2 | -8 | 0 | -12
COc1ccc(C(=O)Nc2ccc(N3CCN(Cc4ccccc4)CC3)cc2)cc1 | -4 | -7 | -10 | 8 | 2 | 9
COc1ccc(C(=O)NCc2cnn(C)c2C)cc1OC1CCN(C(C)C)CC1 | -16 | 5 | -6 | 25 | 4 | -2
O=C1NC(=S)NC1=Cc1ccccc1O | 23 | -8 | 19* | -17 | 17* | 5
Cc1ccc(CC(CC(=O)O)C(=O)NCc2ccccc2)cc1 (stereo not given) | -3 | 4 | -4 | 13 | 1 | 0
O=C(CO/N=C/c1ccccc1OC(F)F)NCc1ccco1 | -15 | 26* | -1 | 10 | 1 | -53
Cc1cccc(OCC(=O)Nc2ccc3c(c2)nc(CCN2CCN(c4ccccn4)CC2)n3C)c1 | 13 | -22 | 3 | -16 | 12 | 88*
COc1ccc(OC(C)C(=O)N2CCc3ccccc3C2)cc1 (stereo not given) | 25* | 7 | -1 | -7 | 0 | -4
CC(C)NC(=O)Nc1cccc2c1O[C@H](CN(C)C(=O)NC1CCCCC1)[C@H](C)CN([C@H](C)CO)C2=O | 7 | 9 | -6 | -2 | 0 | -14
O=C(COC(=O)COc1ccc(Cl)cc1)NC1CCCCCC1 | -6 | 4 | -1 | 0 | 1 | -2
CCN1C(=O)/C(=C/c2ccc(OCc3ccc(C(=O)O)cc3)c(Cl)c2)NC1=S | 29* | -5 | 13 | 6 | 16* | 16
Cc1ccc(-n2nc3c(c2NC(=O)c2ccc4c(c2)OCO4)CS(=O)C3)c(C)c1 (stereo not given) | 0 | 13 | -1 | 12 | 1 | -13
O=C(Cc1cccc(NC(=O)C2CCCN(C(=O)C3CCC3)C2)c1)Nc1cccc(C(=O)N2CCOCC2)c1 (stereo not given) | -19 | 6 | -2 | 7 | 1 | -9
COc1ccccc1OCCCCOc1ccccc1C(C)=O | 5 | -16 | -5 | 7 | 12 | 13
SMILES | CHO-K1 Ca antag | CHRM1 PAM | M1 ag | CHO-K1 Ca PAM | M1 ag parental | CHRM1 antagonist
O=c1[nH]c(Cc2ccccn2)nc2scc(-c3ccc(Cl)cc3)c12 | -5 | 5 | 26* | 23 | 1 | -5
COc1ccc(NC(=O)NC(C)c2ccccc2)cc1 (stereo not given) | -7 | 8 | -5 | 9 | 1 | -9
CCN1CCN(c2nc(-c3ccccc3)c3ccccc3n2)CC1 | -25 | -29 | -11 | 25 | 3 | 47*
CCCn1c(-c2ccc(F)cc2)n[nH]c1=S | 2 | 3 | -6 | -4 | 0 | 0
CCOc1ccc2oc(C(=O)NCC3CCCO3)c(C)c2c1 (stereo not given) | 3 | 0 | -2 | -20 | 0 | 25*
CCOC(=O)C1CCCN(CC(=O)Nc2c(F)c(F)c(F)c(F)c2F)C1 (stereo not given) | -2 | 1 | 10 | 8 | 0 | -3
CCOC(=O)N1CCN(S(=O)(=O)N2CCCC(C(=O)NCc3cccc(OC)c3)C2)CC1 (stereo not given) | 4 | 5 | 0 | 5 | 1 | -1
Cc1ccc(CN2CC(N3CC=CC3)CS2(=O)=O)cc1 (stereo not given) | 21 | 8 | 7 | -3 | 0 | 5
Nc1cccc(CP(=O)(c2ccccc2)c2ccccc2)c1 | 1 | 3 | -6 | 3 | 0 | -4
Cc1cc(C)nc(NS(=O)(=O)c2ccc(NC(=O)C3(c4ccc([N+](=O)[O-])cc4)CCCC3)cc2)n1 | -1 | 8 | 24* | 29 | 13 | 15
Cc1ccc(C)c(NC(=O)Cn2cc(C(=O)C3CC3)c3ccccc32)c1 | 25* | 8 | 6 | 6 | 3 | -2
COc1ccc(CN(C)c2ccc(S(=O)(=O)N3CCN(C)CC3)cc2[N+](=O)[O-])cc1OC | 31* | -15 | 3 | -11 | 16* | 43*
CC(Oc1ccccc1F)C(=O)Nc1ccc2ccccc2c1 (stereo not given) | 0 | 7 | -1 | -3 | -1 | -8
CCN1CCCC1CNC(=O)c1ccc(Sc2ccc(F)cc2)c([N+](=O)[O-])c1 (stereo not given) | -4 | -26 | -7 | 7 | 1 | 100*
Cc1[nH]c2ccccc2c1/C=N/NC(=O)CNC(=O)c1ccco1 | 4 | 9 | -4 | 8 | 0 | -16
CN(c1ccc(Cl)cc1)c1cc2c(c3c1ccn3C)C1CCC2C1 (stereo not given) | -2 | 11 | -4 | 21 | 1 | -7
Cc1cc(C)cc(NC(=S)N2CCN(C(=O)c3ccco3)CC2)c1 | 25* | 16 | 3 | -28 | -1 | -8
c1ccc(CCC2CCCCN2Cc2nc(-c3ccc4c(c3)OCO4)no2)nc1 (stereo not given) | 2 | -14 | -3 | -14 | 8 | 35*

Screens deposited in PubChem BioAssay by The Scripps Research Institute Molecular Screening Center.
